Assays:
Assay in all cases: phenotypically active (imaging signature differs from DMSO and reproducible) at any of 0.3-9 uM (binary (1 = active, 0 = inactive)); higher = active
Settings in all cases: treatment time: 24 h
A549-ACTB-RAB5A = test system: A549-ACTB-RAB5A
Summary of the method: (§1)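 Phenotypic activity depended on meeting both a deviation and a reproducibility criterion. The fifteen gene-edited A549, HepG2 and WPMY1 reporter lines were treated at 0.3, 1, 3 or 9 µM for 24 h, four wells each, then imaged live with features normalised to solvent control wells. Deviation required ≥3 of 4 wells past the 95th percentile of control Euclidean distances, and reproducibility a median replicate Pearson correlation above the 95th percentile of non-replicates.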

A549-CANX-COX4 = test system: A549-CANX-COX4
Summary of the method: as §1

A549-GM130-SQSTM1 = test system: A549-GM130-SQSTM1
Summary of the method: as §1

A549-TP53BP1-CLTA = test system: A549-TP53BP1-CLTA
Summary of the method: as §1

A549-TUBA1B-RELA = test system: A549-TUBA1B-RELA
Summary of the method: as §1

HepG2-ACTB-RAB5A = test system: HepG2-ACTB-RAB5A
Summary of the method: as §1

HepG2-CANX-COX4 = test system: HepG2-CANX-COX4
Summary of the method: as §1

HepG2-GM130-SQSTM1 = test system: HepG2-GM130-SQSTM1
Summary of the method: as §1

HepG2-TP53BP1-CLTA = test system: HepG2-TP53BP1-CLTA
Summary of the method: as §1

HepG2-TUBA1B-RELA = test system: HepG2-TUBA1B-RELA
Summary of the method: as §1

WPMY1-ACTB-RAB5A = test system: WPMY1-ACTB-RAB5A
Summary of the method: as §1

WPMY1-CANX-COX4 = test system: WPMY1-CANX-COX4
Summary of the method: as §1

WPMY1-GM130-SQSTM1 = test system: WPMY1-GM130-SQSTM1
Summary of the method: as §1

WPMY1-TP53BP1-CLTA = test system: WPMY1-TP53BP1-CLTA
Summary of the method: as §1

WPMY1-TUBA1B-RELA = test system: WPMY1-TUBA1B-RELA
Summary of the method: as §1

Measured: phenotypically active

CCOc1ccccc1OCCN[C@H](C)Cc1ccc(OC)c(S(N)(=O)=O)c1 [tamsulosin]
inactive: A549-ACTB-RAB5A 0 | A549-CANX-COX4 0 | A549-GM130-SQSTM1 0 | A549-TP53BP1-CLTA 0 | A549-TUBA1B-RELA 0 | HepG2-ACTB-RAB5A 0 | HepG2-CANX-COX4 0 | HepG2-GM130-SQSTM1 0 | HepG2-TP53BP1-CLTA 0 | HepG2-TUBA1B-RELA 0 | WPMY1-ACTB-RAB5A 0 | WPMY1-CANX-COX4 0 | WPMY1-GM130-SQSTM1 0 | WPMY1-TP53BP1-CLTA 0 | WPMY1-TUBA1B-RELA 0

c1ccc2c(c1)CCCC2C1=NCCN1 (stereo not given) [tetrahydrozoline]
inactive: A549-ACTB-RAB5A 0 | A549-CANX-COX4 0 | A549-GM130-SQSTM1 0 | A549-TP53BP1-CLTA 0 | A549-TUBA1B-RELA 0 | HepG2-ACTB-RAB5A 0 | HepG2-CANX-COX4 0 | HepG2-GM130-SQSTM1 0 | HepG2-TP53BP1-CLTA 0 | HepG2-TUBA1B-RELA 0 | WPMY1-ACTB-RAB5A 0 | WPMY1-CANX-COX4 0 | WPMY1-GM130-SQSTM1 0 | WPMY1-TP53BP1-CLTA 0 | WPMY1-TUBA1B-RELA 0

CCN[C@H]1C[C@H](C)S(=O)(=O)c2sc(S(N)(=O)=O)cc21 [dorzolamide]
inactive: A549-ACTB-RAB5A 0 | A549-CANX-COX4 0 | A549-GM130-SQSTM1 0 | A549-TP53BP1-CLTA 0 | A549-TUBA1B-RELA 0 | HepG2-ACTB-RAB5A 0 | HepG2-CANX-COX4 0 | HepG2-GM130-SQSTM1 0 | HepG2-TP53BP1-CLTA 0 | HepG2-TUBA1B-RELA 0 | WPMY1-ACTB-RAB5A 0 | WPMY1-CANX-COX4 0 | WPMY1-GM130-SQSTM1 0 | WPMY1-TP53BP1-CLTA 0 | WPMY1-TUBA1B-RELA 0

O=C(O)c1ccc(N2N=C(Cc3ccccc3)/C(=C/c3ccc(-c4ccccc4F)o3)C2=O)cc1
inactive: A549-ACTB-RAB5A 0 | A549-CANX-COX4 0 | A549-GM130-SQSTM1 0 | A549-TP53BP1-CLTA 0 | A549-TUBA1B-RELA 0 | HepG2-ACTB-RAB5A 0 | HepG2-CANX-COX4 0 | HepG2-GM130-SQSTM1 0 | HepG2-TP53BP1-CLTA 0 | HepG2-TUBA1B-RELA 0 | WPMY1-ACTB-RAB5A 0 | WPMY1-CANX-COX4 0 | WPMY1-GM130-SQSTM1 0 | WPMY1-TP53BP1-CLTA 0 | WPMY1-TUBA1B-RELA 0

O=c1oc2c(O)c(O)cc3c(=O)oc4c(O)c(O)cc1c4c23 [Ellagic acid]
inactive: A549-ACTB-RAB5A 0 | A549-CANX-COX4 0 | A549-GM130-SQSTM1 0 | A549-TP53BP1-CLTA 0 | A549-TUBA1B-RELA 0 | HepG2-ACTB-RAB5A 0 | HepG2-CANX-COX4 0 | HepG2-GM130-SQSTM1 0 | HepG2-TP53BP1-CLTA 0 | HepG2-TUBA1B-RELA 0 | WPMY1-ACTB-RAB5A 0 | WPMY1-CANX-COX4 0 | WPMY1-GM130-SQSTM1 0 | WPMY1-TP53BP1-CLTA 0 | WPMY1-TUBA1B-RELA 0

O=C(Nc1cccc(Br)c1)c1cccc(S(=O)(=O)N2CCCCCC2)c1
inactive: A549-ACTB-RAB5A 0 | A549-CANX-COX4 0 | A549-GM130-SQSTM1 0 | A549-TP53BP1-CLTA 0 | A549-TUBA1B-RELA 0 | HepG2-ACTB-RAB5A 0 | HepG2-CANX-COX4 0 | HepG2-GM130-SQSTM1 0 | HepG2-TP53BP1-CLTA 0 | HepG2-TUBA1B-RELA 0 | WPMY1-ACTB-RAB5A 0 | WPMY1-CANX-COX4 0 | WPMY1-GM130-SQSTM1 0 | WPMY1-TP53BP1-CLTA 0 | WPMY1-TUBA1B-RELA 0

CC(C)[C@](O)(c1ccc2cc(OC(F)F)c(OC(F)F)cc2c1)c1c[nH]nn1
inactive: A549-ACTB-RAB5A 0 | A549-CANX-COX4 0 | A549-GM130-SQSTM1 0 | A549-TP53BP1-CLTA 0 | A549-TUBA1B-RELA 0 | HepG2-ACTB-RAB5A 0 | HepG2-CANX-COX4 0 | HepG2-GM130-SQSTM1 0 | HepG2-TP53BP1-CLTA 0 | HepG2-TUBA1B-RELA 0 | WPMY1-ACTB-RAB5A 0 | WPMY1-CANX-COX4 0 | WPMY1-GM130-SQSTM1 0 | WPMY1-TP53BP1-CLTA 0 | WPMY1-TUBA1B-RELA 0

NC(=O)c1ncn([C@@H]2O[C@H](CO)[C@@H](O)[C@H]2O)c1N
inactive: A549-ACTB-RAB5A 0 | A549-CANX-COX4 0 | A549-GM130-SQSTM1 0 | A549-TP53BP1-CLTA 0 | A549-TUBA1B-RELA 0 | HepG2-ACTB-RAB5A 0 | HepG2-CANX-COX4 0 | HepG2-GM130-SQSTM1 0 | HepG2-TP53BP1-CLTA 0 | HepG2-TUBA1B-RELA 0 | WPMY1-ACTB-RAB5A 0 | WPMY1-CANX-COX4 0 | WPMY1-GM130-SQSTM1 0 | WPMY1-TP53BP1-CLTA 0 | WPMY1-TUBA1B-RELA 0

C[N+](C)(C)CC[N+]1(C)Cc2c(Cl)c(Cl)c(Cl)c(Cl)c2C1 [Chlorisondamine diiodide]
inactive: A549-ACTB-RAB5A 0 | A549-CANX-COX4 0 | A549-GM130-SQSTM1 0 | A549-TP53BP1-CLTA 0 | A549-TUBA1B-RELA 0 | HepG2-ACTB-RAB5A 0 | HepG2-CANX-COX4 0 | HepG2-GM130-SQSTM1 0 | HepG2-TP53BP1-CLTA 0 | HepG2-TUBA1B-RELA 0 | WPMY1-ACTB-RAB5A 0 | WPMY1-CANX-COX4 0 | WPMY1-GM130-SQSTM1 0 | WPMY1-TP53BP1-CLTA 0 | WPMY1-TUBA1B-RELA 0

O=P(O)(O)C(O)(Cn1ccnc1)P(=O)(O)O [zoledronic-acid]
inactive: A549-ACTB-RAB5A 0 | A549-CANX-COX4 0 | A549-GM130-SQSTM1 0 | A549-TP53BP1-CLTA 0 | A549-TUBA1B-RELA 0 | HepG2-ACTB-RAB5A 0 | HepG2-CANX-COX4 0 | HepG2-GM130-SQSTM1 0 | HepG2-TP53BP1-CLTA 0 | HepG2-TUBA1B-RELA 0 | WPMY1-ACTB-RAB5A 0 | WPMY1-CANX-COX4 0 | WPMY1-GM130-SQSTM1 0 | WPMY1-TP53BP1-CLTA 0 | WPMY1-TUBA1B-RELA 0

CCOC(=O)CCNc1cc(N2CCc3ccccc3CC2)nc(-c2cccnc2)n1
inactive: A549-ACTB-RAB5A 0 | A549-CANX-COX4 0 | A549-GM130-SQSTM1 0 | A549-TP53BP1-CLTA 0 | A549-TUBA1B-RELA 0 | HepG2-ACTB-RAB5A 0 | HepG2-CANX-COX4 0 | HepG2-GM130-SQSTM1 0 | HepG2-TP53BP1-CLTA 0 | HepG2-TUBA1B-RELA 0 | WPMY1-ACTB-RAB5A 0 | WPMY1-CANX-COX4 0 | WPMY1-GM130-SQSTM1 0 | WPMY1-TP53BP1-CLTA 0 | WPMY1-TUBA1B-RELA 0

CCCC(=O)O [Sodium butyrate]
inactive: A549-ACTB-RAB5A 0 | A549-CANX-COX4 0 | A549-GM130-SQSTM1 0 | A549-TP53BP1-CLTA 0 | A549-TUBA1B-RELA 0 | HepG2-ACTB-RAB5A 0 | HepG2-CANX-COX4 0 | HepG2-GM130-SQSTM1 0 | HepG2-TP53BP1-CLTA 0 | HepG2-TUBA1B-RELA 0 | WPMY1-ACTB-RAB5A 0 | WPMY1-CANX-COX4 0 | WPMY1-GM130-SQSTM1 0 | WPMY1-TP53BP1-CLTA 0 | WPMY1-TUBA1B-RELA 0

— the supplement of paper PMC7411054
